Shown are actives, neighbours in structure and some others; about 9.2% of the full set was active somewhere.
Lamin A splicing – modulators of lamin A splicing | Potency, µM (titrated, usually from 46.1 µM), inactives show at the top dose ratio change, negative = inhibition, actives largely listed as inhibitors | 200,000 tested, 0.01% active | HeLa LMNA splicing GFP/RFP minigene ratio, 48 h; active = well fitted inhibition curve with a large enough effect in the signal ratio, with a control signal flat, not every such curve was filed as active; inconclusive = small, poorly fitted or top-dose-only effect, or effect the other way, or a change in a side signal; the % refers to the signal ratio; note: % is set by controls: 0 for no effect and ±100 for the full control effect
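Read-out is the ratio of GFP to DsRed2 object intensity, acquired by 488 nm laser-scanning cytometry on HeLa lamin A-EGFP minigene reporter cells. Compound incubation 48 hrs at 37 °C in Opti-MEM with 2% FBS; DMSO 0.5% final.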
HTT aggregate – inhibitors of mutant huntingtin aggregate formation in PC12 cells. PC12 HttQ103-GFP aggregates, Acumen cytometry, 40 h. Potency, µM (highest dose often 46.1 µM), inactives show top-dose activity change, negative = inhibition, actives largely listed as inhibitors. 220,000 tested, 1.1% active. AID 1688; active = well fitted curve in the direction sought with a large enough effect; inconclusive = small, poorly fitted or top-dose-only effect, or another doubt; inactive = no such curve, though single readings can be large; an effect the other way counts as inactive or inconclusive; note: % is set by controls: 0 for no effect and ±100 for the full control effect; nearly all actives have a fitted effect of over 60% in size
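Multiplexed with ATP-based cell death, this channel scores GFP aggregates in PC12 cells expressing inducible HTTex1-Q103-GFP. Induction used 100 nM tebufenozide; compounds were tested in concentration series.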
KDM4E inh – blocks human JMJD2E demethylase activity; B2RXH2; JMJD2E catalytic domain, FDH-coupled NADH fluorescence (FDH is formaldehyde dehydrogenase); Potency, µM (doses to about 57.1 µM), for inactives: at the top dose activity change, negative = inhibition, most hits filed as inhibitors; 230,000 tested, 1.6% active;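 note: 0% = wells with enzyme and -100% = buffer wells without enzyme; nearly all actives have a fitted effect of over 50% in size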
HPGD block – inhibitors of human 15-hydroxyprostaglandin dehydrogenase (HPGD); purified HPGD, NADH fluorescence kinetic, PGE2 substrate; Potency, µM, without a hit: at the top dose activity change, negative = inhibition, usual class: inhibitors; 150,000 tested, 4.3% active; note: % is set by controls: 0 for no effect and ±100 for the full control effect
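20 nM HPGD preincubated 15 min at room temperature with compound in 50 mM Tris-HCl pH 8, 0.01% Tween 20. Started with 1 mM NAD+ and 30 uM prostaglandin E2; NADH fluorescence (360/450 nm) read 5 times over 30-s intervals, last minus first.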
HTT ATP protect – protects HTT-Q103 PC12 cells, measured by ATP; Potency, µM (doses to about 56.4 µM), inactives show cytoprotection (ATP increase), most hits filed as activators; PC12 HTT-Q103 induced, cytoprotection, ATP luminescence, 40 h; 230,000 tested, 0.14% active; active = well fitted curve in the direction sought with a large enough effect; inconclusive = small, poorly fitted or top-dose-only effect, or another doubt; inactive = no such curve, though single readings can be large; an effect the other way counts as inactive or inconclusive; note: % of control where 0% means no effect; nearly all actives have a fitted effect of over 45% in size
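Compounds were screened for protection of PC12 cells against cell death after tebufenozide induction (100 nM final) of mutant Huntingtin exon 1 (Q103) fused to GFP.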
ALDH1A1 inh – inhibitors of human aldehyde dehydrogenase 1A1 | P00352 | Purified ALDH1A1, NADH fluorescence, propionaldehyde substrate | Potency, µM (doses to about 75.3 µM), inactives show at the highest dose activity, negative = inhibition, most hits filed as inhibitors | 220,000 tested, 7.3% active;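 note: plate controls were no enzyme wells and a reference inhibitor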
Target sequence (P00352 whole entry, looked up): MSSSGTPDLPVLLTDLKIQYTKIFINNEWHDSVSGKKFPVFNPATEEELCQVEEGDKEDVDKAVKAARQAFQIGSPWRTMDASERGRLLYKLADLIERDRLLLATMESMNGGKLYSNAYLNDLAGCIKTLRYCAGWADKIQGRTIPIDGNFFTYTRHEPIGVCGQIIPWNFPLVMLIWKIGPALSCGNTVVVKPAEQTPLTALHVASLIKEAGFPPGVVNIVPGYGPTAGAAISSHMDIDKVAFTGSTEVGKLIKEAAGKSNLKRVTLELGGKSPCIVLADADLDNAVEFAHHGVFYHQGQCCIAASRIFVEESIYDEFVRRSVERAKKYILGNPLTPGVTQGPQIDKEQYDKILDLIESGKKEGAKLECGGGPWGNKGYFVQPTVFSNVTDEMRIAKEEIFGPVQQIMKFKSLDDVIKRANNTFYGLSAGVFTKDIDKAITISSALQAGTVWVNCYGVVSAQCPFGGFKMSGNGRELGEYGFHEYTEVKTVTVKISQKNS
Active calls of the source: *; u = inconclusive; x = not tested or not shown; ! = not confirmed by another sample; [ ] = remark or other dose. Unless noted, calls come from the whole dose curve; as a rule, active = well fitted inhibition curve with a large enough effect (not every such curve was filed as active); inconclusive = small, poorly fitted or top-dose-only effect, or another doubt; inactive = no such curve, though single readings can be large or run the other way. Potency is the fitted concentration of half-maximal effect.

SMILES	Lamin A splicing	HTT aggregate	KDM4E inh	HPGD block	HTT ATP protect	ALDH1A1 inh
O=C(O)c1ccccc1-c1ccc(/C=c2\sc3nc4cc(Br)cnc4n3c2=O)o1	-1%	1%	-28%	32µM*	-4%	22µM*
CCOC(=O)CNC1CC(=O)N(c2cccc(Cl)c2)C1=O (centres undefined)	6%	-4%	0%	0%	-2%[10 µM]	18µM*
O=C(NCc1ccc2c(c1)OCO2)C1CCC(CNS(=O)(=O)c2ccccc2)CC1 (centres undefined)	-10%	1%	3%	-26%	-19%[10 µM]	6.3µM*
O=C(CSc1nnc(-c2ccco2)n1Cc1ccccc1)c1ccc(F)cc1	1%	-5%	-6%	25µM*	-9%	4µM*
CCCC(=O)Nc1cc(-c2nn(C)c(=O)c3ccccc23)ccc1N1CCOCC1	9%	17%[9.22 µM]	-1%	-13%	24%	28µM*
COc1ccc(-c2noc(CSc3nnc(Cc4ccccc4)n3-c3cccc(C)c3)n2)cc1OC	-4%	u	-5%	-14%	-4%	13µM*
O=S(=O)(c1ccc(NC(=S)NN=C2CCCCC2)cc1)N1CCOCC1	-14%[46 µM]	17%	u	x	-33%	14µM*
FC(F)(F)c1cc(CO[C@H]2CCCN[C@H]2c2ccccc2)cc(C(F)(F)F)c1	u	x	5%	-6%	-82%	-3%
COc1ccc(CSc2nnnn2-c2ccccc2)cc1	u	-5%	-10%	-9%	9%[10 µM]	11µM*
O=C(Cc1ccc(Cl)cc1)NCc1ccccc1Cl	9%[46 µM]	-1%	-1%	x	-40%	7%
CCCCCCCC1=CC2=C(Cl)C(=O)C(C)(OC(C)=O)C(=O)C2=CO1 (centres undefined)	x	x	-10%	-13%	-73%	-1%
CC(C)CC(c1nnnn1C1CCCC1)N1CCC(C(N)=O)CC1 (centres undefined)	x	-1%	6%	x	u	22µM*
COc1cccc(/C=N/NC(=O)C(C)n2nc(C)c([N+](=O)[O-])c2C)c1O (centres undefined)	u	16µM*	14µM*	-11%	-62%[10 µM]	16%
COCC(=O)N1CCC2(CC1)CN(c1ccc(-c3ccccc3)cc1)C2	x	x	x	u	-1%	u
CCOc1cc(S(=O)(=O)NC2CCCCCC2)ccc1F	u	-33%	-3%	25µM*	1%	3.2µM*
O=C1[C@H]2[C@H]3[C@H](O)[C@H](O)C/C(=N/OC[C@@H](O)COCc4ccco4)[C@H]3CC[C@@H]2C(=O)N1Cc1ccccc1	x	x	x	x	-10%[10 µM]	1%[13.5 µM]
Oc1cccc(C=NCc2ccccc2)c1O	-6%	-1%	13µM*	16µM*	-16%	8.9µM*
CSc1ccccc1NC(=O)COc1ccc(Cl)cc1Cl	1%	u	6%	x	16%[10 µM]	0%
Oc1c(Cl)cc(Cl)cc1Sc1cc(Cl)cc(Cl)c1O	u	10µM*	u	32µM*!	-53%	24µM*!
CC(NC(=O)CCSCc1ccccc1F)c1ccccc1 (centres undefined)	0%[46 µM]	x	x	x	x	x
Cc1nc([N+](=O)[O-])c(Br)n1Cc1ccccc1	x	31%[9.22 µM]	4%	x	0%[10 µM]	x
Cc1cccn2c(=O)c(C=NCCO)c(NCc3ccco3)nc12	10%	0%	3%	-16%	2%	-9%
CCCCNc1cc(C)nc(NCc2ccccc2)n1	u	10µM*	3%	-6%	-75%	u
O=C(NCC(=O)N(Cc1ccccc1)C(C(=O)NC1CCCC1)c1ccco1)c1ccco1 (centres undefined)	4%	1%	0%	-2%	-19%[10 µM]	u
CC1(C)C(c2ccco2)=[N+]([O-])C2(CCCCC2=O)N1O (centres undefined)	-5%	2%	-8%	-13%	11%[10 µM]	-9%
CCN(C(=O)c1cc2cccc(OC)c2oc1=O)c1ccccc1	0%	-1%	-11%	22µM*	0%	-2%
Cc1ccc2c(c1)CC(C)N2S(=O)(=O)c1nnc(NC(=O)c2ccccc2F)s1 (centres undefined)	5%[46 µM]	x	x	x	x	x
O=C(COC(=O)CCSc1ccc(Cl)cc1)NCc1ccccc1Cl	4%	16µM*	-8%	-18%	x	-14%

Screening data (PubChem)
